Measured values: PubChem BioAssay
For some assays here: Results with a measured potency or affinity are listed apart. Calls of active or inactive are those of the source. Cut-off read from the data, not from the text of the source: active = parasite load remaining mostly below about 12% (no sharp cut-off); inactive = mostly above about 10%.

What was measured:
[1] = polyglutamine-triggered caspase-3 activation inhibitors, cell-based (AID 1583); details: polyglutamine-induced caspase-3 activation, cell assay; stronger effect = higher value;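 tested at 10 µM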
[2] = suppressors of polyQ aggregation in yeast, 75Q-TubU reporter (AID 1593); details: Yeast 75Q polyglutamine aggregation reporter
[3] = rescue of polyQ-huntingtin neuronal dysfunction in worms, whole organism, C. elegans mechanosensory neurons, N-terminal huntingtin (AID 1599); details: touch response, stronger effect = higher value
[4] = inhibitors of mitochondrial cytochrome c release, biochemical, purified mitochondria (AID 1603); details: stronger effect = lower value;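 note: mouse liver mitochondria challenged with calcium chloride; signal normalized to the plate average as 100%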
[5] = inhibitors of polyQ protein aggregation (AID 1604); details: polyglutamine-induced protein aggregation inhibition assay; stronger effect = higher value; tested at 2.5 µM
[6] = enhancers of glutamate uptake in motor neurons, MN-1 cell line (AID 1612); details: MN-1 motor neuron cells, stronger effect = higher value;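 note: tested at 1 µM final; 0% = mean of DMSO vehicle wells on each plate; positive means more glutamate uptake than control and negative means less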
[7] = reducers of polyQ inclusions in PC12 cells, cell-based, NGF-treated PC12, GFPQ80 (AID 1614); details: PC12 NGF-treated GFP-polyQ80 inclusion reduction;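 note: lower means fewer inclusions and 0 means no inclusions at all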
[8] = suppressors of polyglutamine aggregation in yeast, 75Q-TubH (AID 1616); details: S. cerevisiae 75Q-TubH polyglutamine aggregation suppression; stronger effect = higher value
[9] = liver-stage malaria parasite growth inhibition, primary screen, cell-based, HepG2, luciferase luminescence, HepG2 viability (AID 624349);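 note: 100% = mean of DMSO negative control wells on the same plate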; details: P. berghei liver stage in HepG2, luciferase luminescence, concentration not given here; parasite load remaining: stronger effect = lower value; viability: measured here: HepG2 viability without parasites

SMILES | inhibition [1] [%] | score [2] | rescue above control [3] | cytochrome c release ratio [4] | inhibition of aggregation [5] [%] | glutamate uptake change [6] [%] | inclusion score [7] | aggregation suppression score [8] | parasite load remaining [9] | viability [9] [%]
O=C(Cc1cccs1)NC1C(=O)N2C(C(=O)[O-])=C(C[n+]3ccccc3)CSC12 (centres undefined) | 35.1 | 1.38 | -1.43 | 1.22 | 59 | -13.7 | 2 | 1.45 | 179% (inactive) | 74.4
CC(=O)C1CCC2C3CC=C4CC(OS(=O)(=O)O)CC[C@]4(C)C3CC[C@]12C (some centres undefined) | -1.98 | 0.85 | 6.71 | 1.34 | 37.2 | 48.1 | 2 | 0.286 | – | –
NC[C@@H]1O[C@H](O[C@@H]2[C@@H](CO)OC(O[C@@H]3[C@@H](O)[C@H](N)C[C@H](N)[C@H]3OC3O[C@H](CO)[C@@H](O)[C@H](O)[C@H]3N)[C@@H]2O)[C@H](N)[C@@H](O)[C@@H]1O (some centres undefined) | -9.63 | 1.53 | 1.69 | 1.36 | 42.9 | -14.4 | 2 | 1.65 | – | –
CO/N=C(\C(=O)NC1C(=O)N2C(C(=O)O)=C(CSc3nc(=O)c(O)nn3C)CS[C@H]12)c1csc(N)n1 (some centres undefined) | 3.84 | 1.38 | -0.56 | 1.14 | 62.1 | 15.4 | 2 | 1.05 | – | –
CCC[C@@H]1C[C@@H](C(=O)NC(C(C)Cl)C2O[C@H](SC)[C@H](O)[C@@H](O)[C@H]2O)N(C)C1 (some centres undefined) | 0.38 | 1.1 | -7.48 | 1.11 | 60.6 | -13 | 2 | 1.42 | – | –
COc1ccc(CCC(=O)c2c(O)cc(O[C@@H]3O[C@H](CO)C(O)[C@H](O)C3O[C@@H]3O[C@@H](C)[C@H](O)[C@@H](O)[C@H]3O)cc2O)cc1O (some centres undefined) | 18.6 | 1.15 | -2.46 | 1.1 | 77.8 | -15.4 | 2 | 1.25 | 146% (inactive) | 70.8
CC(=O)CCC1C2=NC(=C\C3=NC(=C(/C)C4=NC(C)(C5[N-]/C(=C\2C)C(C)(CCC(=O)NCC(C)OP(=O)(O)O[C@@H]2[C@@H](CO)OC(n6cnc7cc(C)c(C)cc76)[C@@H]2O)C5CC(N)=O)C(C)(CC(N)=O)C4CCC(N)=O)/C(C)(CC(N)=O)C3CCC(N)=O)/C1(C)C.[CH2-][C@H]1OC(n2cnc3c(N)ncnc32)[C@H](O)[C@@H]1O.[Co+2] (some centres undefined) | 55.6 | 1.56 | 0.82 | 0.56 | 44.4 | 14.2 | – | 1.42 | – | –
CC(N)C(O)c1cccc(O)c1 (centres undefined) | -31.9 | 1.32 | 2.5 | 0.89 | 91.7 | -5.75 | 2 | 1.46 | 141% (inactive) | 88.5
OCc1cc2c(cn1)[nH]c1ccccc12 | 15.8 | 0.82 | 10.8 | 0.58 | -1.27 | 17.8 | 2 | 1.28 | – | –
CC(=O)N[C@@H](Cc1c[nH]c2ccccc12)C(=O)O | 20.8 | 1.18 | 0.41 | 0.48 | 74.4 | 9.72 | 2 | 1.31 | 106% (inactive) | 70.5
Nc1ncnc2c1ncn2C1OC(CO)[C@H](O)C1O (some centres undefined) | -97.3 | 1.18 | -9.49 | 1.64 | 80.6 | 3.91 | 2 | 1.96 | – | –
CC1(C)O[C@@H]2C[C@H]3C4C[C@H](F)C5=CC(=O)C=CC5(C)[C@@]4(F)[C@@H](O)C[C@]3(C)[C@]2(C(=O)CO)O1 (some centres undefined) | -27.2 | 1.29 | -9.42 | 0.94 | 61.1 | 15.9 | 2 | 1.43 | – | –
CC12CC[C@@H]3c4ccc(O)cc4CCC3[C@@H]1CCC2=O (some centres undefined) | -0.88 | 0.11 | 10.3 | 0.91 | 62 | -29 | 2 | 0.566 | – | –
CCC(=O)OC1CCC2C3CCc4cc(O)ccc4C3CCC12C (centres undefined) | 6.67 | 0.64 | -1.7 | 1.72 | 85.9 | -23.3 | – | 0.421 | – | –
NC[C@@H]1O[C@H](O[C@H]2[C@@H](O)[C@H](O[C@@H]3[C@@H](O)[C@H](N)C[C@H](N)[C@H]3O[C@@H]3O[C@H](CO)[C@@H](O)C[C@H]3N)O[C@@H]2CO)[C@H](N)[C@@H](O)[C@@H]1O[C@H]1O[C@H](CO)[C@@H](O)[C@H](O)[C@@H]1O | -3.41 | 1.7 | 7.71 | 0.95 | 11.6 | 1.1 | 2 | 1.86 | – | –
CC(C)CC1NC(=O)CNC1=O (centres undefined) | 8.98 | 1.33 | -6.28 | 1.01 | -30.2 | -1.97 | 2 | 0.832 | – | –
